Measured values from PubChem BioAssay AID2685 (National Center for Advancing Translational Sciences (NCATS), 2010).
The campaign covered roughly 320,000 compounds. About 2,100 (0.66%) were called active. Inconclusive results (about 53%) are left out. The call rests on the fitted dose curve; in most records, active means well fitted inhibition curve with a large enough effect in the signal ratio, with a control signal flat (not every such curve was filed as active); inconclusive means small, poorly fitted or top-dose-only effect, or effect the other way, or a change in a side signal; inactive means flat fitted curve, though single readings scatter; the % refers to the signal ratio. The full list was thinned out, with actives kept by preference.

Test: qHTS Assay for Lipid Storage Modulators in Drosophila S3 Cells;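 on cell number change: cells counted by Cell Tracker Red CMTPX staining in the red channel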; on lipid storage change, negative = inhibition: on the % scale 0 is the no-effect control and ±100 the full control effect
Conditions: BODIPY lipid droplet fluorescence, 18-24 h, cells fed with added oleic acid; cell number change: measured here: cell count max response; series mostly up to 46.1 µM; lipid storage change, negative = inhibition: at the top concentration
Summary of the method: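 Laser-scanning cytometry quantifies lipid droplet accumulation (500–530 nm total intensity; droplet/cell object ratio) in oleic acid-fed (400 uM added) Drosophila S3 cells treated with a concentration series. 20 uM Triacsin C defined 100% inhibition.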
Potency means the concentration at half of the fitted maximal effect.

Row | SMILES | lipid storage change, negative = inhibition | cell number change [%] | Potency | outcome
1 | Cc1cc(C)cc(OCCCCCNCCO)c1 | -0.724% (inactive) | -17.6 | – | –
2 | O=C(C#Cc1ccccc1)Nc1ccc(F)cc1 | -7.35% (inactive) | -2.07 | – | –
3 | Cc1ccccc1C(=O)NC1CCN(CC(=O)Nc2ccccc2)CC1 | -9.76% (inactive) | -25.1 | – | –
4 | C[C@H]1CN=C2N(CCNC(=O)CCC3CCCCC3)[C@H](Cc3ccc(O)cc3)CN21 | -12.4% (inactive) | -4.68 | – | –
5 | Cc1cccn2c(=O)nc(SCC(=O)NCc3ccccc3)nc12 | 14.2% [at 0.0737 µM] (inactive) | 26.3 | – | –
6 | Cn1c(SCC(=O)N2CCc3ccccc3C2)nnc1-c1ccncc1 | 18% (inactive) | 6.69 | – | –
7 | O=C(CCN1CCCC1=O)NC1CCCc2c1cnn2-c1ccccc1F (stereo unspecified) | -1.27% (inactive) | 11 | – | –
8 | CCC(=O)Nc1ccc(NC(=O)CSc2nc3cc4c(cc3cc2C)CCC4)cc1 | -12.2% (inactive) | 0.207 | – | –
9 | Cn1nnc(NC(=O)c2ccccc2)n1 | -4.09% (inactive) | -11.2 | – | –
10 | COC(=O)C1(Cc2cc(-c3cccc(Br)c3)no2)CCN(C(=O)OC(C)(C)C)CC1 | 36% (inactive) | 7.19 | – | –
11 | CC(=O)Nc1ccc(S(=O)(=O)NNC(=O)C(=O)NNc2ccccn2)cc1 | -15.1% (inactive) | -5.03 | – | –
12 | Cc1cccc2c1N(CCCOc1ccccc1)C(=O)C2=O | -12.5% (inactive) | 4.6 | – | –
13 | C/C(Cl)=C\Cn1c(NCCc2ccccc2)nc2c1c(=O)n(C)c(=O)n2C | – | -18.8 | 6.51 µM (active) | –
14 | O=C(CCl)N1N=C(c2ccco2)CC1c1cccs1 (stereo unspecified) | – | -16 | 23.1 µM (active) | –
15 | Cc1ccc2c(CN3CCN(Cc4ccccc4)CC3)cc(=O)oc2c1 | 15.3% (inactive) | 22.5 | – | –
16 | NC(=NCc1ccco1)NC(=O)c1ccccc1 | – | 21.8 | 20.6 µM (active) | –
17 | COC(=O)C1=C(C)C(c2cccs2)NC(=O)N1C (stereo unspecified) | 2.46% (inactive) | 10.6 | – | –
18 | CCn1nc(C)cc1C(=O)N1CCc2c([nH]c3ccccc23)C1c1cc(F)ccc1F (stereo unspecified) | -9.5% (inactive) | 8.47 | – | –
19 | O=C(CN1CCN(c2ccccc2O)CC1)NC(c1ccccc1)c1ccccc1 | 16.7% (inactive) | 6.07 | – | –
20 | COc1ccc(C(CC(=O)O)NS(=O)(=O)c2ccc(C)cc2)cc1 (stereo unspecified) | – | 9.41 | 2.91 µM (active) | –
21 | CC(C(=O)Nc1ccc(F)c(F)c1F)N(C)Cc1cccs1 (stereo unspecified) | – | 25.5 | – | inactive
22 | Cc1cc(=O)[nH]c(SCC(=O)O)c1C#N | 18.1% (inactive) | -1.88 | – | –

Row | SMILES | lipid storage change, negative = inhibition | cell number change [%] | Potency | outcome
23 | O=C(/C=C/c1ccccc1)NC(NC(=S)Nc1cc(Cl)ccc1Cl)C(Cl)(Cl)Cl (stereo unspecified) | – | -23.7 | 16.4 µM (active) | –
24 | Cc1ccccc1NC(=O)c1ccc2ccccc2c1 | 5.74% (inactive) | 14.2 | – | –
25 | c1ccc(C(c2ccccc2)N2CCN(c3ccc4ccccc4n3)CC2)cc1 | -1.57% (inactive) | 9.37 | – | –
26 | O=C(CSc1nnc2c(Cl)cc(C(F)(F)F)cn12)Nc1ccc2c(c1)OCO2 | 18.7% (inactive) | -8.45 | – | –
27 | O=C(Nc1ccccc1N1CCCCC1)c1ccc(Cl)cc1 | 11.4% (inactive) | 12 | – | –
28 | O=C(Cc1ccccc1)NNC(=O)c1ccc(NC(=O)c2ccccc2)cc1 | -12.8% (inactive) | 27.8 | – | –
29 | CCOC(=O)c1c(O)c(O)c(C(=O)OCC)n1-c1ccccc1 | -6.73% (inactive) | 6.34 | – | –
30 | CC1(O)CC(=O)N(c2ccccc2)O1 (stereo unspecified) | -7.45% (inactive) | 5.56 | – | –
31 | Cc1ccc(NC(=O)N2CCCC(C(=O)O)C2)cc1 (stereo unspecified) | -5.95% (inactive) | -2.63 | – | –
32 | COc1ccc2c(c1)C(=O)CC(c1ccc3c(c1)OCCO3)O2 (stereo unspecified) | 8.02% (inactive) | 2.81 | – | –
33 | CC1CCc2nn(CC(=O)NCc3ccco3)cc2C1 (stereo unspecified) | 8.35% (inactive) | -0.142 | – | –
34 | COC(=O)c1ccc(COc2ccccc2OC)o1 | 20.1% (inactive) | -9.22 | – | –
35 | O=[N+]([O-])c1cccc(CN(CCO)Cc2ccccc2)c1 | – | -9.58 | 13 µM (active) | –
36 | CCOc1nc(-c2ccccc2)ccc1-c1noc(-c2ccco2)n1 | 4.86% (inactive) | -9.76 | – | –
37 | COCCCNC(=O)CN(c1cccc(Cl)c1)S(C)(=O)=O | 4.41% (inactive) | -7.55 | – | –
38 | CCOCCCn1c(SCc2nc3ccccc3s2)nc2ccccc2c1=O | – | -21.8 | 3.66 µM (active) | –
39 | O=C1Nc2ccccc2C1(O)Cc1ccccn1 (stereo unspecified) | -6.05% (inactive) | -9.38 | – | –
40 | COc1cccc(NC(=O)c2sc3nc4n(c(=O)c3c2C)CCC4)c1 | – | -27.4 | 4.11 µM (active) | –
41 | COc1cc(NC(=O)C2CC(c3c(F)cccc3Cl)=NO2)cc(OC)c1OC (stereo unspecified) | – | -15.1 | 11.6 µM (active) | –
42 | COc1ccc(CCCC(=O)NC2CCCCC2)cc1 | 18.2% (inactive) | 0.276 | – | –
43 | CNC(=O)c1ccccc1S(=O)(=O)c1ccccc1C#N | 4.63% (inactive) | -5.1 | – | –
